Measurements as given in ChEMBL document CHEMBL2218924, “A broad activity screen in support of a chemogenomic map for kinase signalling research and drug discovery” (Biochem J, 2013).

What was measured:
[1] = target: Tyrosine-protein kinase SYK (Homo sapiens) (UniProt P43405); conditions: at 10 µM
[2] = target: T1, Mitogen-activated protein kinase kinase kinase 7 (Homo sapiens) (UniProt O43318); conditions: at 1 µM
T1 sequence (whole entry): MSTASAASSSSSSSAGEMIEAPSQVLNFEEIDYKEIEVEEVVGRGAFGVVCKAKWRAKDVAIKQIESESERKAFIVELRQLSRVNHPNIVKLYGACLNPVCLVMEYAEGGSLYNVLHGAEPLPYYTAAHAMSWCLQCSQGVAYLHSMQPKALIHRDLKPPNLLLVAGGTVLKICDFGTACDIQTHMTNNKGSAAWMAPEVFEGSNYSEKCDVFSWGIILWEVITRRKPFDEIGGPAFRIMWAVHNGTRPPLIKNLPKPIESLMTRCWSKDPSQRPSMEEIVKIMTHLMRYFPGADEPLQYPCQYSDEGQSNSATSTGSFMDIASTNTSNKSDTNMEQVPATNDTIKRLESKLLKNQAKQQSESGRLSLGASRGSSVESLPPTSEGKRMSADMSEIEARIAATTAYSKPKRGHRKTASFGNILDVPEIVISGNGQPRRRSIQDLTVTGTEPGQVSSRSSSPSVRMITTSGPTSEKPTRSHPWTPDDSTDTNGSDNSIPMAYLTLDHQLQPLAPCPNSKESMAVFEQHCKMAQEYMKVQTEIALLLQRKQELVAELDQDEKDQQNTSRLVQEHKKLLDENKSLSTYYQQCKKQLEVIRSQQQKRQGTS

[3] = target: T1, Mitogen-activated protein kinase kinase kinase 7 (Homo sapiens); conditions: at 10 µM
[4] = target: T2, Serine/threonine-protein kinase TAO1 (Homo sapiens) (UniProt Q7L7X3); conditions: at 1 µM
T2 sequence (whole entry): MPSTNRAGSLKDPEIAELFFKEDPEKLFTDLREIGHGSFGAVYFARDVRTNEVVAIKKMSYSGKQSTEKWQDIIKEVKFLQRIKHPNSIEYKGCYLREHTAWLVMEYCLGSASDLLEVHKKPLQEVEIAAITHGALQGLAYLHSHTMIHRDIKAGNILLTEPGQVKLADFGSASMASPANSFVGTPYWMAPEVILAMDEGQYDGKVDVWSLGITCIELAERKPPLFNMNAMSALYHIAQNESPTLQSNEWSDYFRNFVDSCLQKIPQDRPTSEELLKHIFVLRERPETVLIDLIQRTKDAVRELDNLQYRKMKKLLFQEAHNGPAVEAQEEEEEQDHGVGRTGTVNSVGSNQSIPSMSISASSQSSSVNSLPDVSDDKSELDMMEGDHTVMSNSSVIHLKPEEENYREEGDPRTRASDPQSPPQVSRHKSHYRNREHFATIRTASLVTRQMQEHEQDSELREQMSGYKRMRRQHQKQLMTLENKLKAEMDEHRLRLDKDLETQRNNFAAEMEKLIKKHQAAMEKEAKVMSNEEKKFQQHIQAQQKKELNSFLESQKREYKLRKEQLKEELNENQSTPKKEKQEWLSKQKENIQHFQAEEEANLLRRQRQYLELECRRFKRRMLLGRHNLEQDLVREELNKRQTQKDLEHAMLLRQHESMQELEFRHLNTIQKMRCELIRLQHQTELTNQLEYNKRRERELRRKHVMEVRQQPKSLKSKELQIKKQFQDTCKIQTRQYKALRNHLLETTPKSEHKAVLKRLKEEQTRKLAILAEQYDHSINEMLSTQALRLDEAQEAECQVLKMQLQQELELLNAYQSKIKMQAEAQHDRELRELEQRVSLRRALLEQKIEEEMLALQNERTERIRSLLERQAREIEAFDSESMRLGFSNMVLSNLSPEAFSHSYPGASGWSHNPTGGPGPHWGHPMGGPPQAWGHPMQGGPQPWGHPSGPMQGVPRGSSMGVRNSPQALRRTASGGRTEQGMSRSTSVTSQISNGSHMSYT

[5] = target: T2, Serine/threonine-protein kinase TAO1 (Homo sapiens); conditions: at 10 µM
[6] = target: T3, Serine/threonine-protein kinase TAO2 (Homo sapiens) (UniProt Q9UL54); conditions: at 1 µM
T3 sequence (whole entry): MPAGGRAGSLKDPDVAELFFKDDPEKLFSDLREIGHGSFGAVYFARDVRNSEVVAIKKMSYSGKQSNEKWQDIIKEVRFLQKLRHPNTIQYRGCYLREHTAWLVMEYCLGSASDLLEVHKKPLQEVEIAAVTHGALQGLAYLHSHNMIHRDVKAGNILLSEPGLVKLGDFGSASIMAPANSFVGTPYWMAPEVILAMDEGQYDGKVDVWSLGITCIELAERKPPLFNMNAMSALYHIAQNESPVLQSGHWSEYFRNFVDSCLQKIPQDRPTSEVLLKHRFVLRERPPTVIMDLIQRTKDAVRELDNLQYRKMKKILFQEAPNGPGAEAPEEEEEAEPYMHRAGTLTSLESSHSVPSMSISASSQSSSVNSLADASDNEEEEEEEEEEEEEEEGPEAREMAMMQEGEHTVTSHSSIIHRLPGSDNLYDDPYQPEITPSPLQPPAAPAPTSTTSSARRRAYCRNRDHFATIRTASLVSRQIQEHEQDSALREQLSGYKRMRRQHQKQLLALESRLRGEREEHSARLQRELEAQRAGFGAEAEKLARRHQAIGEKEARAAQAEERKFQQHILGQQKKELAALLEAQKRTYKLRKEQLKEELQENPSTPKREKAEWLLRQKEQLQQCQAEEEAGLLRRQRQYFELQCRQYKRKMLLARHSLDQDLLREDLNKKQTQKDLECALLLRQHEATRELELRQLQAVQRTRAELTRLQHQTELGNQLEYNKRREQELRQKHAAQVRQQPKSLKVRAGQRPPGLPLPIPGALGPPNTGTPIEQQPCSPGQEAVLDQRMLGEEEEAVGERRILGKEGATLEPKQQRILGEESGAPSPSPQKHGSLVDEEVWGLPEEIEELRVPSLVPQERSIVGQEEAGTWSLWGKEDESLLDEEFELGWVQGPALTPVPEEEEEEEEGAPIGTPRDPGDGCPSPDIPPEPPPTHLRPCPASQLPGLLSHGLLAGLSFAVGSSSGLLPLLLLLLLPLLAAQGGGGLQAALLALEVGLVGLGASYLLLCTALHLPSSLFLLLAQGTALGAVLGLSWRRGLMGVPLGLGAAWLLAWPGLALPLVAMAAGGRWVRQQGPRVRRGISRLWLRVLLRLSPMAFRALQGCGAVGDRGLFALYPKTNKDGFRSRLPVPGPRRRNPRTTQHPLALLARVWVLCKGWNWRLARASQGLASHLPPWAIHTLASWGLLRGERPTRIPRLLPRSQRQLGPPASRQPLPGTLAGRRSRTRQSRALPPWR

[7] = target: T3, Serine/threonine-protein kinase TAO2 (Homo sapiens); conditions: at 10 µM
[8] = target: T4, Serine/threonine-protein kinase TAO3 (Homo sapiens) (UniProt Q9H2K8); conditions: at 1 µM
T4 sequence (whole entry): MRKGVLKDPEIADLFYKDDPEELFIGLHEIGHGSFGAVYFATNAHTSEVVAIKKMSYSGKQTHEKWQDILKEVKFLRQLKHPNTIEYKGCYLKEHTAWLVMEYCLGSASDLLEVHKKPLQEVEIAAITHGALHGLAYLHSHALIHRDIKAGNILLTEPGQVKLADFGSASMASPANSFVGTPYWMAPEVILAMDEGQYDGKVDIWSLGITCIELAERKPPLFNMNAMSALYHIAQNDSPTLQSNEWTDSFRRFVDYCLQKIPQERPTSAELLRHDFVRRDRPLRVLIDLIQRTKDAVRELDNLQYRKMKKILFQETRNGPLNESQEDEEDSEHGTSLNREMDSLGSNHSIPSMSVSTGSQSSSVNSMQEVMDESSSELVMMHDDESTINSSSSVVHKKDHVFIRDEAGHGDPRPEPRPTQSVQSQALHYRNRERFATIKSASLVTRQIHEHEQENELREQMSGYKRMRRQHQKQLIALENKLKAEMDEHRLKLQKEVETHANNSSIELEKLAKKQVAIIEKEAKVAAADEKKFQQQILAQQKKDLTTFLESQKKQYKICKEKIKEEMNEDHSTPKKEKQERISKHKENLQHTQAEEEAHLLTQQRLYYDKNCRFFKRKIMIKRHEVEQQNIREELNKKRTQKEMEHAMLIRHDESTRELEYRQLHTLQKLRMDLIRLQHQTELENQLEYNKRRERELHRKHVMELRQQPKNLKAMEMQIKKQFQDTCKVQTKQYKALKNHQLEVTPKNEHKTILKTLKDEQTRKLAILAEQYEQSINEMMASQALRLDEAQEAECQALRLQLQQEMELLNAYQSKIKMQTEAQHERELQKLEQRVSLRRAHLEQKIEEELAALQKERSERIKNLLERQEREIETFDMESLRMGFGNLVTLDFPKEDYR

[9] = target: T4, Serine/threonine-protein kinase TAO3 (Homo sapiens); conditions: at 10 µM
[10] = target: T5, Serine/threonine-protein kinase TBK1 (Homo sapiens) (UniProt Q9UHD2); conditions: at 1 µM
T5 sequence (whole entry): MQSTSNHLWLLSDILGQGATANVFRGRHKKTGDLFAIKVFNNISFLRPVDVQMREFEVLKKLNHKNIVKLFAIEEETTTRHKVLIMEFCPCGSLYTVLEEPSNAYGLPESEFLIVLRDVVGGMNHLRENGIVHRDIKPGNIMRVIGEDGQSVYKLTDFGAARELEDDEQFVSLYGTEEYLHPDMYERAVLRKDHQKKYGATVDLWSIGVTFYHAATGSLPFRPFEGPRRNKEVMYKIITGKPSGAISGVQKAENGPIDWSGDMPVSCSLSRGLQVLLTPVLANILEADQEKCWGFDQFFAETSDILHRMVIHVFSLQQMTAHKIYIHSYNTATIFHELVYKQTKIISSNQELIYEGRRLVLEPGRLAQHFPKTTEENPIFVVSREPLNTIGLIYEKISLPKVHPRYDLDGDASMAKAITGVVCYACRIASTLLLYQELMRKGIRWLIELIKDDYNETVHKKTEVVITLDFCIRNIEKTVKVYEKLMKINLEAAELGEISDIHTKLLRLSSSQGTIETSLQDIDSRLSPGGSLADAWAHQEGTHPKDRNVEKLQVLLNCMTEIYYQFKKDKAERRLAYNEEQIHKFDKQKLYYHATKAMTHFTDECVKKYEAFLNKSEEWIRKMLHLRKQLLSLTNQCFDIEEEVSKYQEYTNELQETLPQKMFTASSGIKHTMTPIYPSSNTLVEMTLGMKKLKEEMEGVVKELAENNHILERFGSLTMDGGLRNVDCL

Q: Which results are given for `CC(C)c1nn(-c2c(Cl)cccc2Cl)c2nc(Cc3ccc(OCCO)cc3)[nH]c(=O)c12`?
A: residual activity [1]: 96%; residual activity [2]: 97%; residual activity [3]: 63%; residual activity [4]: 61%; residual activity [5]: 13%; residual activity [6]: 84%; residual activity [7]: 22%; residual activity [8]: 55%; residual activity [9]: 9%; residual activity [10]: 82%
